Results on 38 molecules are retold here after PubChem BioAssay (NCI).

This is part of a sample that, as a whole, favours compounds with a hit. Of some 83,000 tested, about 20% had one in any assay.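 Treatment: one concentration, 48 hours, 96-well format. Scoring: percent growth, with anything below 10 considered active.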 The source made the active and inactive calls.

The first test relates to IGROV1 ovarian. The test can be described thus: NCI-60 one-dose screen, 48 h (100 = growth as untreated, 0 = no growth, -100 = all killed). The following applies: 10 µM unless noted.
`O=C(CC(O)c1ccncc1)c1ccccc1` (centres undefined): the growth was 18% (inactive).
Consider `O=c1oc2c([nH]c3ccc4ccccc4c32)c2ccccc12`, for which the growth was 118% (inactive).
The same measure, in the same setting: then `Nc1c(C(=O)Nc2ccccc2)sc2nc3c(cc12)CCC3`, with 90.2% (inactive); and `COc1ccc(C2CC(c3cccs3)=NN2c2ccc(S(=O)(=O)NC(=O)NCc3cccc(OC)c3)cc2)cc1` (centres undefined), with 108% (inactive).
With `COc1cc(NC(=O)CSc2nc3ccc(C)cc3c(=O)n2-c2ccccc2)cc(OC)c1OC`, the growth was 89.6% (inactive).
Same read-out and setting: in the case of `Cc1ccc(S(=O)(=O)OC2COCOC2C(OS(=O)(=O)c2ccc(C)cc2)C2OCOCC2OS(=O)(=O)c2ccc(C)cc2)cc1` (centres undefined) it was 110% (inactive).
Take `CC(=O)Nc1ccc(S(=O)(=O)N2C(=O)CCC2C(=O)Nc2ccc(Br)cc2)cc1` (centres undefined): the growth is 37.4% (inactive).
As to `O=C(O)c1ccc(-n2c(=O)c3ccccc3c3ccccc3c2=O)cc1`, the growth is 116% (inactive).
On the same count and under the same terms, then `CS(=O)(=O)N(c1cc(-c2ccc3ncnc(Nc4cccc(Cl)c4)c3c2)cnc1Cl)S(C)(=O)=O`, with -38.3% (active); and `CN(C)c1ncc(-c2ccc(C(F)(F)F)cc2)c(NC2CCCCCC2)n1`, with 78.6% (inactive); and `O=S(=O)(NCCNc1cc(-c2cn(-c3ccccc3)nc2-c2ccccc2)ccn1)c1cccc2ccccc12`, with 63.1% (inactive).
With `CC/C=C\C[C@H](O)C/C=C1/C(=O)C(Cl)=C[C@@H]1C/C=C\CCCC(=O)O`, the growth is 82.7% (inactive).
As for `CC[C@H](C)[C@@H]1NC(=O)[C@H]([C@@H](C)O)NC(=O)C(Cc2ccccc2)NC(=O)[C@@H]2CCCN2C(=O)C(C(C)C)NC(=O)C(Cc2ccccc2)NC(=O)CNC(=O)[C@@H]2CCCN2C1=O` (some centres undefined), the growth was 63.6% (inactive).
On the same count and under the same terms, then `O=C(Nc1cc(C(F)(F)F)cc(C(F)(F)F)c1)Nc1ccc(OCc2nnc(-c3ccc(Cl)cc3)o2)c(F)c1`, with 32.7% (inactive); and `Oc1ccc(N=Cc2ccccc2)cc1`, with 97.1% (inactive); and `Nc1ccccc1C#C/C=C\C#Cc1cccc(O)c1`, with -19.5% (active).
On the same count and under the same terms, then `CCn1cc(C(=O)O)c(=O)c2cc(F)c(N3CCN(S(=O)(=O)c4ccc(Cl)cc4Cl)CC3)cc21`, with 7.5% (active); and `COc1cc(CNC(=O)CSc2nc3ccccc3c(=O)n2Cc2cc(OC)c(OC)c(OC)c2)cc(OC)c1OC`, with 97.9% (inactive).
Take `COc1cc(CCn2nnc3c(NCCCCO)ncnc32)cc(OC)c1`: the growth is 109% (inactive).
On the same count and under the same terms, in the case of `C/C(=C\c1csc(C)n1)[C@@H]1C[C@@H]2O[C@]2(C)CCC[C@H](C)[C@H](O)[C@@H](C)C(=O)C(C)(C)[C@@H](O)CC(=O)N1` it was -85.5% (active); in that of `COc1ccc(S(=O)(=O)N2CCN(c3cc4c(cc3F)c(=O)c(C(=O)O)cn4C3CC3)CC2)c(OC)c1`, 101% (inactive).
Take `CC[C@]1(O)C[C@@H]2CN(Cc3c([nH]c4ccccc34)[C@@](C(=O)OC)(c3cc4c(cc3OC)N(C)[C@H]3[C@@](O)(C(=O)OC)[C@H](OC(C)=O)[C@]5(CC)[C@@H]6C[C@@H]6CN6CC[C@]43[C@@H]65)C2)C1`: the growth was 37.2% (inactive).
On the same count and under the same terms, then `COC1=CC(c2ccc[nH]2)=N/C1=C\c1[nH]c(C)c(C(=O)CCCCC(=O)Oc2ccc3c(c2)CCC2C3CC[C@]3(C)[C@@H](O)CC[C@@H]23)c1C` (some centres undefined), with 70.7% (inactive); and `N#Cc1ncc(-c2ccc(F)c(F)c2F)c(NC2CCCCCC2)n1`, with 83.8% (inactive); and `O=C(O)c1cn(C2CC2)c2cc(N3CCN(S(=O)(=O)c4ccc(Cl)c(Cl)c4)CC3)c(F)cc2c1=O`, with 29.3% (inactive).
On the same count and under the same terms, in the case of `CCCCCCCCCCCCOB(OCCCCCCCCCCCC)OCCCCCCCCCCCC` it was 107% (inactive).
With `CNC(C)=O`, the growth is 105% (inactive).
Still for that read-out and setting: in the case of `COc1cc2nc(N3CCC[C@@H](NC4=CC(=O)c5ccccc5C4=O)C3)nc(N)c2cc1OC` it was -82.3% (active); in that of `COC(=O)[C@H]1[C@H](OC)[C@@H](OC(=O)/C=C/c2ccncc2)CC2CN3CCc4c([nH]c5cc(OC)ccc45)[C@@H]3C[C@@H]21` (some centres undefined), 85.2% (inactive).
As to `Clc1nc(-c2cccnc2)nc2sc3c(c12)CCCCCC3`, the growth was 107% (inactive).
On the same count and under the same terms, in the case of `O=c1oc2cc(OS(=O)(=O)c3ccc(F)cc3)ccc2c2c1CCCCC2` it was 95.2% (inactive).
In the case of `CC(=O)C1CCC(C)=CC1=O` (centres undefined), the growth was 102% (inactive).

The test system of a further test is OVCAR-3 ovarian. Described as above. The following applies: 10 µM unless noted.
Consider `Cc1cc(C)c(S(=O)(=O)N2CCN(c3cc4c(cc3F)c(=O)c(C(=O)O)cn4C3CC3)CC2)c(C)c1`, for which the growth was 91.3% (inactive).
The same measure, in the same setting: in the case of `CCn1cc(C(=O)O)c(=O)c2cc(F)c(N3CCN(S(=O)(=O)c4ccc(OC)c(OC)c4)CC3)cc21` it was 109% (inactive); in that of `Cc1ccc(S(=O)(=O)OCC(=O)Nc2ccc(C(=O)O)c(O)c2)cc1`, 118% (inactive).
Still for that read-out and setting: then `Clc1ccc(-c2nc(-c3ccco3)cn3ccnc23)cc1`, with 50.7% (inactive); and `CCn1cc(C(=O)O)c(=O)c2cc(F)c(N3CCN(S(=O)(=O)c4cccc5ccccc45)CC3)cc21`, with -6.25% (active); and `O=P([O-])(O)OP(=O)([O-])O.[NH-][C@H]1CCCC[C@@H]1[NH-].[OH-].[OH-].[Pt+4]`, with 111% (inactive).
Same read-out and setting: then `O=C(CC(O)c1ccncc1)c1ccccc1` (centres undefined), with -60.5% (active); and `O=c1oc2c([nH]c3ccc4ccccc4c32)c2ccccc12`, with 109% (inactive); and `COc1ccc(C2CC(c3cccs3)=NN2c2ccc(S(=O)(=O)NC(=O)NCc3cccc(OC)c3)cc2)cc1` (centres undefined), with 106% (inactive).
Regarding `COc1cc(NC(=O)CSc2nc3ccc(C)cc3c(=O)n2-c2ccccc2)cc(OC)c1OC`, the growth is 84.4% (inactive).
In the case of `Cc1ccc(S(=O)(=O)OC2COCOC2C(OS(=O)(=O)c2ccc(C)cc2)C2OCOCC2OS(=O)(=O)c2ccc(C)cc2)cc1` (centres undefined), the growth is 110% (inactive).
Same read-out and setting: in the case of `CC(=O)Nc1ccc(S(=O)(=O)N2C(=O)CCC2C(=O)Nc2ccc(Br)cc2)cc1` (centres undefined) it was 24.4% (inactive); in that of `O=C(O)c1ccc(-n2c(=O)c3ccccc3c3ccccc3c2=O)cc1`, 111% (inactive); in that of `CS(=O)(=O)N(c1cc(-c2ccc3ncnc(Nc4cccc(Cl)c4)c3c2)cnc1Cl)S(C)(=O)=O`, 11.1% (inactive).
Consider `CN(C)c1ncc(-c2ccc(C(F)(F)F)cc2)c(NC2CCCCCC2)n1`, for which the growth is 26.5% (inactive).
`O=S(=O)(NCCNc1cc(-c2cn(-c3ccccc3)nc2-c2ccccc2)ccn1)c1cccc2ccccc12`: the growth was 59.5% (inactive).
For `CC/C=C\C[C@H](O)C/C=C1/C(=O)C(Cl)=C[C@@H]1C/C=C\CCCC(=O)O`, the growth is 28.9% (inactive).
Turning to `CC[C@H](C)[C@@H]1NC(=O)[C@H]([C@@H](C)O)NC(=O)C(Cc2ccccc2)NC(=O)[C@@H]2CCCN2C(=O)C(C(C)C)NC(=O)C(Cc2ccccc2)NC(=O)CNC(=O)[C@@H]2CCCN2C1=O` (some centres undefined), the growth was 57.6% (inactive).
On the same count and under the same terms, then `O=C(Nc1cc(C(F)(F)F)cc(C(F)(F)F)c1)Nc1ccc(OCc2nnc(-c3ccc(Cl)cc3)o2)c(F)c1`, with 16% (inactive); and `Oc1ccc(N=Cc2ccccc2)cc1`, with 7.09% (active).
The same measure, in the same setting: then `Nc1ccccc1C#C/C=C\C#Cc1cccc(O)c1`, with 43% (inactive).
On the same count and under the same terms, then `CCn1cc(C(=O)O)c(=O)c2cc(F)c(N3CCN(S(=O)(=O)c4ccc(Cl)cc4Cl)CC3)cc21`, with 7.89% (active); and `COc1cc(CCn2nnc3c(NCCCCO)ncnc32)cc(OC)c1`, with 107% (inactive).
Take `C/C(=C\c1csc(C)n1)[C@@H]1C[C@@H]2O[C@]2(C)CCC[C@H](C)[C@H](O)[C@@H](C)C(=O)C(C)(C)[C@@H](O)CC(=O)N1`: the growth was -100% (active).
As to `COc1ccc(S(=O)(=O)N2CCN(c3cc4c(cc3F)c(=O)c(C(=O)O)cn4C3CC3)CC2)c(OC)c1`, the growth was 95.8% (inactive).
Still for that read-out and setting: then `O=C(O)c1cn(C2CC2)c2cc(N3CCN(S(=O)(=O)c4ccc(Cl)c(Cl)c4)CC3)c(F)cc2c1=O`, with 9.87% (active); and `CCCCCCCCCCCCOB(OCCCCCCCCCCCC)OCCCCCCCCCCCC`, with 74.3% (inactive).
Regarding `CNC(C)=O`, the growth was 75.8% (inactive).
Still for that read-out and setting: then `COc1cc2nc(N3CCC[C@@H](NC4=CC(=O)c5ccccc5C4=O)C3)nc(N)c2cc1OC`, with -69.5% (active).
Still for that read-out and setting: in the case of `COC(=O)[C@H]1[C@H](OC)[C@@H](OC(=O)/C=C/c2ccncc2)CC2CN3CCc4c([nH]c5cc(OC)ccc45)[C@@H]3C[C@@H]21` (some centres undefined) it was 89.8% (inactive); in that of `O=c1oc2cc(OS(=O)(=O)c3ccc(F)cc3)ccc2c2c1CCCCC2`, 77.8% (inactive).
`CC(=O)C1CCC(C)=CC1=O` (centres undefined): the growth was 108% (inactive).
